Test results: ChEMBL document CHEMBL3988442, “University of Dundee, Small-Polar-MMV Screening Library” (2021)
For part of these data: Entries with a potency or affinity are not part of this list.

How the values were obtained:
Parameters in all cases: scale not given: direction of the effect not stated beside the values
[1] = biological target: Protein translocase subunit SecA (Escherichia coli (strain K12)) (UniProt P10408); test: Assay to Identify E. coli SecA ATPase Inhibitors; format: functional; details: 30 µM
[2] = biological target: T1, Ubiquitin-activating enzyme e1, putative (Leishmania donovani (strain BPK282A1)) (UniProt E9BSI1); test: Leishmania donovani Ubiquitin Activating Enzyme (LdE1); format: functional; details: 30 µM
T1 sequence (whole entry): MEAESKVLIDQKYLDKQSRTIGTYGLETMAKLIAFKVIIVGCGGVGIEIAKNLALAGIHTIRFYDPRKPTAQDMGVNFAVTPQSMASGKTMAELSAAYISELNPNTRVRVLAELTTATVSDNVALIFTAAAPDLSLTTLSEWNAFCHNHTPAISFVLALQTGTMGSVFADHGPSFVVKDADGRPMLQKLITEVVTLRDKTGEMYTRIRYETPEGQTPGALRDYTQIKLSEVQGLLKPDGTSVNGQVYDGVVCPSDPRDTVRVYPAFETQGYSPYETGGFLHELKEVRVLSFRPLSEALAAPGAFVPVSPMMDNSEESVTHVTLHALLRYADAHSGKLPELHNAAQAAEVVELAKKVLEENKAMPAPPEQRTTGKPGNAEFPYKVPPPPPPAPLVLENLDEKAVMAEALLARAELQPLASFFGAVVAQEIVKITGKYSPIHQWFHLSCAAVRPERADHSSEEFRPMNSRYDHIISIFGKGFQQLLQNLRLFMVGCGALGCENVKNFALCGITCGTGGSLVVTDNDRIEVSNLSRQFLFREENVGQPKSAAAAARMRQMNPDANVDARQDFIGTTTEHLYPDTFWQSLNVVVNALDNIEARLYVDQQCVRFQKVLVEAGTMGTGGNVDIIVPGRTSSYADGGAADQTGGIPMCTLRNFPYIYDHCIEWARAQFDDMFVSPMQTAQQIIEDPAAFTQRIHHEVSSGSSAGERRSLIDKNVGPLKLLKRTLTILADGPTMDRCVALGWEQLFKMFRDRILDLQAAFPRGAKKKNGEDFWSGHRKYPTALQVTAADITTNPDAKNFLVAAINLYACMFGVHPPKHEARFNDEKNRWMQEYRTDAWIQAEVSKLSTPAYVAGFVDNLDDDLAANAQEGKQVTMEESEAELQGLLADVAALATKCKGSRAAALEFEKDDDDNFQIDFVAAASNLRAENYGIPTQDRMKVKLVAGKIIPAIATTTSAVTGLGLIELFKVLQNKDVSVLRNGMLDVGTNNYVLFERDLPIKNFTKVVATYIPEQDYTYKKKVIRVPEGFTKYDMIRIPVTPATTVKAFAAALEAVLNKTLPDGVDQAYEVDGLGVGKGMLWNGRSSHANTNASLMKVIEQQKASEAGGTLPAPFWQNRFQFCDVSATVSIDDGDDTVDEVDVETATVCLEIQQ

[3] = biological target: T2, Aspartate--tRNA(Asp/Asn) ligase (Mycobacterium tuberculosis (strain ATCC 25618 / H37Rv)) (UniProt P9WFW3); test: Assay for Asp RNA synthetase-1 from Mycobacterium tuberculosis; format: functional; details: 30 µM; further: in the data most compounds retested in dose-response had high values
T2 sequence (whole entry): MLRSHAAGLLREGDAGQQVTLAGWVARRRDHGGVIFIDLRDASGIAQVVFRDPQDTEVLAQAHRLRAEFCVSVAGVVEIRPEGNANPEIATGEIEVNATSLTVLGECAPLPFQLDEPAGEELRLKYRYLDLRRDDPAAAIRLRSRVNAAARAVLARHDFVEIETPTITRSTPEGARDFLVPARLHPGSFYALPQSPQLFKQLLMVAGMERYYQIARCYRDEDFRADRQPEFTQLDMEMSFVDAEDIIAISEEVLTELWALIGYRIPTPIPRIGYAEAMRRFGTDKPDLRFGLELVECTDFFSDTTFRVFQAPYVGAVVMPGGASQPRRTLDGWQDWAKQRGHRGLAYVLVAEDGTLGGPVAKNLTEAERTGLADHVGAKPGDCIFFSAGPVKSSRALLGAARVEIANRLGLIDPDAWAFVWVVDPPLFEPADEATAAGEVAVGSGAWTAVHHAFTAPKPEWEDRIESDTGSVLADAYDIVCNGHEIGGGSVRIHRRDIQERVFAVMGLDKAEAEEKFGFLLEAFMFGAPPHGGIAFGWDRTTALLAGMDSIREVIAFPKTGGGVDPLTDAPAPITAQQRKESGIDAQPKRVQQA

[4] = biological target: AMP-activated protein kinase, AMPK (Homo sapiens) (UniProt P54646+O43741+P54619+Q9UGJ0+Q9Y478+Q13131+Q9UGI9); test: AMP-dependent Kinase enzyme assay. An in vitro enzyme assay that detects ADP turnover that is directly proportional to AMPK activity. This uses naive AMPK that is activated during the assay with MK-8722; format: functional; details: 30 µM
[5] = biological target: Sialic acid-binding Ig-like lectin 9 (Homo sapiens) (UniProt Q9Y336); test: Hs-Siglec9 ALPHAscreen SOP 20170721; details: 10 µM
Trypanosoma cruzi = test: Trypanosoma cruzi phosphomannomutase and mannose-1-phosphate guanylyltransferase assay; format: functional; details: 10 µM
[6] = biological target: T3, Arginase-2, mitochondrial (Homo sapiens) (UniProt P78540); test: in vitro enzyme assay to detect the production of urea directly proportional to the activity of Arginase II; format: functional; details: 33.3 µM; further: in the data most compounds retested in dose-response had high values
T3 sequence (whole entry): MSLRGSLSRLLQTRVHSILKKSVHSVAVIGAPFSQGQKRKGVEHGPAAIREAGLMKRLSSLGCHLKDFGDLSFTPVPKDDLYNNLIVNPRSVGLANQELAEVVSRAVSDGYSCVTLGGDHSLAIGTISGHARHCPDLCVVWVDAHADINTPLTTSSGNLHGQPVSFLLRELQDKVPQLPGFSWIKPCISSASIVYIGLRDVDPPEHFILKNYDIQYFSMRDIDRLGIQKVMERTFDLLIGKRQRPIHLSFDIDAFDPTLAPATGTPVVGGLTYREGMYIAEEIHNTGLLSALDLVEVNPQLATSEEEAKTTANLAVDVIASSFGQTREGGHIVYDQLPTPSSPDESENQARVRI

[7] = biological target: T4, Proteasome subunit beta (Trypanosoma cruzi) (UniProt O96673); test: Trypanosoma cruzi proteasome chymotrypsin-like activity (TcProtChymo) assay.; further: in the data most compounds retested in dose-response had high values; format: functional; details: 9.37 µM
T4 sequence (whole entry): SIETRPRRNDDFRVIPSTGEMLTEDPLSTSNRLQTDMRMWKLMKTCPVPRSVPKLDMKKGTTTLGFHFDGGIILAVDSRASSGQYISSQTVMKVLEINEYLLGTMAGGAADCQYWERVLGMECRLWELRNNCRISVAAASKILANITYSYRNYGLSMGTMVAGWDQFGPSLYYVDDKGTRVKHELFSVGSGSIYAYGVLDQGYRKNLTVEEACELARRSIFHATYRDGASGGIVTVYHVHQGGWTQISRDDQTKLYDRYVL

Homo sapiens = organism: Homo sapiens; test: To identify inhibition of the IFN signalling (Jak-Stat) pathway via expression of an eGFP reporter gene under the control of an IFN-stimulated response element (ISRE) containing MxA promoter.; format: functional; details: 30 µM
[8] = biological target: Shiga toxin 2 (Escherichia coli O157:H7) (UniProt P09385+P09386); test: E. coli 0.157:H7 Shiga Toxin SOP - stx2 screening assay; format: functional; details: 30 µM
[9] = biological target: T5, Tyrosyl-tRNA synthetase, putative (Trypanosoma cruzi (strain CL Brener)) (UniProt Q4DSP6); test: Trypanosoma cruzi tyrosyl tRNA synthetase (TcYRS) _High Tyrosine SOP; format: functional; details: 30 µM; further: in the data most compounds retested in dose-response had high values
T5 sequence (whole entry): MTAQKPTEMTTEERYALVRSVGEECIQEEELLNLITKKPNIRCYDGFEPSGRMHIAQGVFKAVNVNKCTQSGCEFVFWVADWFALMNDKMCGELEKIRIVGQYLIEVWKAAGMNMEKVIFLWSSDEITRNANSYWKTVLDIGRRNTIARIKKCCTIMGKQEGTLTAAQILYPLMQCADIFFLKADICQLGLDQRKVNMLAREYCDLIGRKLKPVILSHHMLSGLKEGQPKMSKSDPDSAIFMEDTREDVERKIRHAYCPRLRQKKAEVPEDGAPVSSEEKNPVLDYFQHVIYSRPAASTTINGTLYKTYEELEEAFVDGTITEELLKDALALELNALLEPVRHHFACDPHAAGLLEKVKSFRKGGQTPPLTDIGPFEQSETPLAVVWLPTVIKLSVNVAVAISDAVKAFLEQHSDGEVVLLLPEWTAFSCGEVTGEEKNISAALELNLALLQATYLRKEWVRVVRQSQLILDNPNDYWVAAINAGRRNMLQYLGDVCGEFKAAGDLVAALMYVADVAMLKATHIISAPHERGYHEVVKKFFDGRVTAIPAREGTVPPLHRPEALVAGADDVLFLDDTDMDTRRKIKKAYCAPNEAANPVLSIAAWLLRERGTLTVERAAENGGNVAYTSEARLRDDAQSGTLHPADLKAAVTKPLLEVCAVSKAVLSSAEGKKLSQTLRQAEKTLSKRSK

[10] = biological target: T5, Tyrosyl-tRNA synthetase, putative (Trypanosoma cruzi (strain CL Brener)); test: Trypanosoma cruzi tyrosyl tRNA synthetase (TcYRS) SOP; format: functional; details: 30 µM
[11] = biological target: Chromo domain-containing protein 1 (Saccharomyces cerevisiae (strain ATCC 204508 / S288c) (Baker's yeast)) (UniProt P32657); test: ScCHD-1 Enzyme Inhibition Assay; format: functional; details: 30 µM; further: in the data most compounds retested in dose-response had high values
Chain of Chromo domain-containing protein 1 (Saccharomyces cerevisiae (strain ATCC 204508 / S288c) (Baker's yeast)) (P32657 whole entry, the tested form may be a part): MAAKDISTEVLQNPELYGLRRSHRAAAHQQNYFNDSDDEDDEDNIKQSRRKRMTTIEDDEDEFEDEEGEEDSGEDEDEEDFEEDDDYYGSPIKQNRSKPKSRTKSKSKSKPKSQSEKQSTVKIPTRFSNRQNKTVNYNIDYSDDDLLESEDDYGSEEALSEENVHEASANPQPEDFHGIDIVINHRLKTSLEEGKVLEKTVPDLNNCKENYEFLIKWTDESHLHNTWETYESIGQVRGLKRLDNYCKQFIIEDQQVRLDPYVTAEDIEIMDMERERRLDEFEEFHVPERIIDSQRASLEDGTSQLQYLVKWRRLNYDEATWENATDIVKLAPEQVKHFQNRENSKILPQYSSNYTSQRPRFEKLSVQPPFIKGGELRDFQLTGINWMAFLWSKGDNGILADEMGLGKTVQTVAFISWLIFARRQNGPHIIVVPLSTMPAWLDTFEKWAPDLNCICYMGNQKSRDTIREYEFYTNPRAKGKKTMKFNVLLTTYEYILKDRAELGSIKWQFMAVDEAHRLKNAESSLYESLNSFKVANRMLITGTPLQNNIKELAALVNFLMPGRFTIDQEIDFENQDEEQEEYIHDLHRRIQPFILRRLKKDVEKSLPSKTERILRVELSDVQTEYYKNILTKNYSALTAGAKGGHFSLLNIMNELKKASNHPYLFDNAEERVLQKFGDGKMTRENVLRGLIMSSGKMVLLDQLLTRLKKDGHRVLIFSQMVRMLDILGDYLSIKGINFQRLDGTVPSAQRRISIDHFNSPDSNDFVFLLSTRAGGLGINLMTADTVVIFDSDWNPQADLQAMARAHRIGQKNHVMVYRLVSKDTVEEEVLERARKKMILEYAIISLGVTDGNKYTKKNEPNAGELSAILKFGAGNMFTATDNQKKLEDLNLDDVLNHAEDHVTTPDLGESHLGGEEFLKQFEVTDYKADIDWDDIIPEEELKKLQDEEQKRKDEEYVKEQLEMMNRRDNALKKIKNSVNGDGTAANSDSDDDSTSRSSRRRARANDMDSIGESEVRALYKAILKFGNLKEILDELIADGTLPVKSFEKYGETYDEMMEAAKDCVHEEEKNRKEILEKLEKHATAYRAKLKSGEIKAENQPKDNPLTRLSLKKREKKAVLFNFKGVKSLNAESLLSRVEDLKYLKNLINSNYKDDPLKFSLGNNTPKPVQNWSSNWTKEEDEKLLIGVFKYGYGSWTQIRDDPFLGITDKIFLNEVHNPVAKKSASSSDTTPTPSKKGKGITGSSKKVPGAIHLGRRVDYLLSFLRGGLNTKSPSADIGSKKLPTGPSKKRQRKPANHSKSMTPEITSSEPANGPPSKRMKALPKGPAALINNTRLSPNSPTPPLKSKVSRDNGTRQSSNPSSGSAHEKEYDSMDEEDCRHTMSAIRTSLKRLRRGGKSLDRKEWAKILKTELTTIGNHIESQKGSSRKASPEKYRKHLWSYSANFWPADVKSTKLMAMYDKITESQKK

Chain of Sialic acid-binding Ig-like lectin 9 (Homo sapiens) (Q9Y336 whole entry): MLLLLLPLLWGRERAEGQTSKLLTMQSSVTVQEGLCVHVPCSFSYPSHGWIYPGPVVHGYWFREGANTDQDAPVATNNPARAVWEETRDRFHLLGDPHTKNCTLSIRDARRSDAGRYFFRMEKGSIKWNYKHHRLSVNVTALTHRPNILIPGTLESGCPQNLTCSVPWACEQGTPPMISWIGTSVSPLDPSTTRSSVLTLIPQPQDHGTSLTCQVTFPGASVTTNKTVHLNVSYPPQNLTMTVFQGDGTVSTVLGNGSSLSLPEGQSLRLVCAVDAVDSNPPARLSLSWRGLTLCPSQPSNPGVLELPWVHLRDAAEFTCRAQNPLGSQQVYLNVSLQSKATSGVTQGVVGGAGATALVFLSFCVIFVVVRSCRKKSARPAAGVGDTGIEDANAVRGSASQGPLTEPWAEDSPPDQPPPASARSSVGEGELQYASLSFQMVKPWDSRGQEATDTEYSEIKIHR
Chain of Protein translocase subunit SecA (Escherichia coli (strain K12)) (P10408 whole entry): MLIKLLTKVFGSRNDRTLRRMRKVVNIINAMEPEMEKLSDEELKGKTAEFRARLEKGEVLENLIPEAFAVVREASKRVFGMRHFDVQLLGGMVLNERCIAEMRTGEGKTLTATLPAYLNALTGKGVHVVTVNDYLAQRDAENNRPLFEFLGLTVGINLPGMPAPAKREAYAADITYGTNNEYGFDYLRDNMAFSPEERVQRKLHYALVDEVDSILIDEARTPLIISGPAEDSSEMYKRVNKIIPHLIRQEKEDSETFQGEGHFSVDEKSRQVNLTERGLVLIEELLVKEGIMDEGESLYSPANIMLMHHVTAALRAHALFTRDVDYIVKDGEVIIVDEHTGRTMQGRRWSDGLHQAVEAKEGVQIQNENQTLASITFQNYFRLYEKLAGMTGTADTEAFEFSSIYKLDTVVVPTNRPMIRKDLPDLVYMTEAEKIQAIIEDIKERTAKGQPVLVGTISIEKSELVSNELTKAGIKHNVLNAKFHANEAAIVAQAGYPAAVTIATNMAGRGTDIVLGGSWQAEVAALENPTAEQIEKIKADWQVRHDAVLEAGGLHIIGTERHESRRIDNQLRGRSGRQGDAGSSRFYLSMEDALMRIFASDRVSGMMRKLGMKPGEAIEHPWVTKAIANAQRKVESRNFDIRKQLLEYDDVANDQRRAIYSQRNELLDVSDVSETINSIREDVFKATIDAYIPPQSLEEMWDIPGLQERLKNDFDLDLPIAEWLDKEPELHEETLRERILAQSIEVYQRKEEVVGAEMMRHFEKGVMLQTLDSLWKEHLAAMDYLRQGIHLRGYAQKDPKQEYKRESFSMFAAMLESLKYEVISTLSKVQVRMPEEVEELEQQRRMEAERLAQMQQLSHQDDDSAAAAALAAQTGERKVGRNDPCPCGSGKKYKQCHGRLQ

Row | Compound | Percent Effect [1] [%] | Percent Effect [2] [%] | Percent Effect [3] [%] | Percent Effect [4] [%] | Percent Effect [5] [%] | Percent Effect (Trypanosoma cruzi) [%] | Percent Effect [6] [%] | Percent Effect [7] [%] | Percent Effect (Homo sapiens) [%] | Percent Effect [8] [%] | Percent Effect [9] [%] | Percent Effect [10] [%] | Percent Effect [11] [%]
1 | Cc1cc(CC(=O)N2CCN(CC3CC3)[C@@H]3CS(=O)(=O)C[C@@H]32)ccc1F | -1.82 | 6.94 | 3.29 | 35.7 | -0.65 | 0.0972 | 3.53 | 7.02 | -1.41 | 1.5 | 7.37 | -15.4 | -3.03
2 | Cc1ccccc1CC(=O)N1CCN(C2CCOC2=O)CC1 (configuration not stated) | -3.96 | 13.5 | -0.136 | -7.8 | 2.56 | -5.75 | -2.81 | 7.03 | 11.9 | 23.2 | 10.3 | 16.1 | -7.37
3 | Cn1cc(N2C(=O)CC[C@@H]3[C@H]2CCN3Cc2ccncc2)cn1 | -1.29 | 2.67 | -1.89 | -2.47 | 5.41 | -0.193 | -56.1 | 9.06 | -8.54 | -20.8 | 5.21 | 12.5 | -7.17
4 | c1ccc(CO[C@H]2CO[C@@]3(CCN(Cc4ccoc4)C3)C2)nc1 | -1.82 | 14.7 | 2.15 | 3.34 | 5.22 | -1.38 | -7.57 | 10.2 | -27.8 | -30.9 | -1.06 | 12.8 | -9.15
5 | O=C1NC2(CCNCC2)CC1c1cccnc1 (configuration not stated) | -0.858 | 10.7 | -1.51 | 15.3 | -10.1 | -6.89 | 2.1 | 8.55 | 13.1 | -1.63 | 4.25 | 8.97 | -2.26
6 | CC(Cc1c(F)cccc1F)NC(=O)Nc1cnn(CC(N)=O)c1 (configuration not stated) | -4.08 | 21.5 | -0.509 | -1.23 | -0.0747 | 0.513 | -1.07 | 19.7 | 15 | -36.4 | 3.12 | 17.7 | -23.1
7 | O=C(Cc1csc(-c2ccco2)n1)N1CCN(CCO)CC1 | 0.294 | 1.27 | -0.16 | 8.43 | 2.75 | 0.308 | 8.39 | 5.49 | 11.1 | -23.6 | 3.12 | 5.06 | -4.16
8 | CO[C@@H]1CC[C@H]2[C@H]1OCCN2CC1CCOCC1 | -7.48 | 13.5 | -1.82 | -2.63 | 10.8 | 3.91 | 3.33 | 8.88 | 1.72 | 9.96 | 4.95 | 13.4 | -4.03
9 | CC(C)CN1CCC2(CC1)C(=O)Nc1ccc(C(=O)N(C)C)cc12 | -4.79 | 5.41 | -0.578 | -2.95 | -1.19 | -3.81 | 0.248 | 8.67 | 7.43 | 5.38 | 4.3 | 8.64 | -2.28
